High-throughput results deposited in PubChem BioAssay by National Center for Advancing Translational Sciences (NCATS).
This is a sample that favours compounds with a hit; in the whole collection about 7% have one here.
D3 antag – antagonists of human D3 dopamine receptor; P35462; D3R cells, DiscoveRx beta-arrestin luminescence, antagonist mode; hits give low values; max response, negative = inhibition, %; 360,000 tested, 2.5% active; in the data active means max response below about -50%; inconclusive means no clear call, values can overlap the other calls
Target sequence (P35462 whole entry, looked up): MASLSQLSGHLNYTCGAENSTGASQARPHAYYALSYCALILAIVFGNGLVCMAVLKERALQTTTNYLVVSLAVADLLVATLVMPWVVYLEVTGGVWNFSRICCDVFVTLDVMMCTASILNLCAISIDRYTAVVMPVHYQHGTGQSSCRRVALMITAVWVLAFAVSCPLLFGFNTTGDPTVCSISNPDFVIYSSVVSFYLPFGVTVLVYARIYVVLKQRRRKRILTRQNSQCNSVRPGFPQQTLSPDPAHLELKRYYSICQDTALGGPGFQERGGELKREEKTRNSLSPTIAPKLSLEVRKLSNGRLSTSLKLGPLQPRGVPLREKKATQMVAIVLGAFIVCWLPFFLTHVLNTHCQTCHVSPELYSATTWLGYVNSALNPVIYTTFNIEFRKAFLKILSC
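Cells plated overnight at 1500 cells/well, then exposed to library compounds with dopamine controls for 90 minutes at 37 degrees C. DiscoveRx reagent added for 30–60 minutes at room temperature; luminescence read, quantitative HTS format.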
IL-1B inflam inh – inflammasome signaling inhibition, IL-1 beta readout | THP-1 LPS/ATP IL-1B secretion, AlphaLISA, 16 h; hits give low values | activity change, % at 57.5 µM | 360,000 tested, 4.7% active | AID 743279; in the data active means activity change below about -50%; inconclusive means mostly about -30% to -49%
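Secreted IL-1B measured by AlphaLISA bead assay after 16 h compound exposure of THP-1 cells; compounds (final up to 57.5 uM) added 1 h before LPS (250 ng/mL) and ATP (1.25 mM) stimulation; lower signal means less secretion.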
DRD3 agonist – D3 dopamine receptor (human) agonism | P35462 | 410,000 tested, 0.58% active | max activation, % | D3R DiscoveRx beta-arrestin cells, luminescence, 90 min | AID 652048; in the data active means max activation above about 30%
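Agonist-mode cell screen: cells plated at 1500/well and incubated overnight at 37 °C, then exposed to library compounds for 90 min at 37 °C. Detection reagent was added for 30–60 min at room temperature, and luminescence was read.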
Integrin act MD – activators of alpha7 integrin expression for muscular dystrophy. alpha7betagal myoblasts, beta-gal FDG fluorescence, 48 h. Potency, µM (top dose mostly 38.3 µM), usual class: activators. 350,000 tested, 0.064% active; further: nearly all actives have a fitted effect of over 60% in size
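Alpha7betagal+/- myoblasts (passage 13) were plated 16-24 hr, then exposed to compounds (1:260 dilution of DMSO stock) for 48 hours at 37C. After MPER lysis, β-galactosidase reporter activity was read as FDG fluorescence (ex 480/em 540) after 30 minutes.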
S2 tox – viability counter-screen for ATXN expression inhibitors. S2 cells (HEK-293 line with an ATXN2-luciferase reporter) viability, CellTiter-Fluor protease fluorescence, 24 h. Potency, µM (highest dose often 56.7 µM), actives largely listed as cytotoxic. 400,000 tested, 0.49% active. AID 651635; further: nearly all actives have a fitted effect of over 40% in size
ATXN2 expr inh – ATXN2 expression inhibition | HEK-293 ATXN2-luciferase reporter, luminescence, 24 h | Potency, µM (titrated, usually from 57 µM), usual class: inhibitors | 360,000 tested, 0.72% active; further: nearly all actives have a fitted effect of over 55% in size
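qHTS (up to 57 uM final) was run with 24 h compound exposure of reporter cells at 37 °C. Each well was multiplexed: SteadyGlo luminescence measured ATXN2-luciferase expression after a fluorogenic Gly-Phe-AFC viability readout (25 uM final).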
Numbers stand for hits; . = inactive; ? = inconclusive; / = no result shown; [ ] = remark or other dose. Unless noted, the call rests on the fitted dose curve; in most records, active means well fitted curve in the direction sought with a large enough effect; inconclusive means small, poorly fitted or top-dose-only effect, or another doubt; inactive means no such curve, though single readings can be large; an effect the other way counts as inactive or inconclusive.

SMILES | D3 antag | IL-1B inflam inh | DRD3 agonist | Integrin act MD | S2 tox | ATXN2 expr inh
CNC(=O)c1c(NC(=O)c2cc(-c3cc(C)c(C)cc3O)n[nH]2)sc2c1CCCC2 | . | . | . | . | . | .
O=C(C1=C(O)C(=O)N(c2ncccn2)C1c1cccc(Cl)c1)c1ccco1 (stereo not drawn) | -74.5 | . | . | . | ? | .
COc1cccc(-n2cc(CNCc3cn(C)nc3-c3ccccc3F)cn2)c1 | . | . | 67 | . | . | .
CCc1n[nH]c(=S)n1/N=C/C(C)=C\c1ccccc1 | . | . | . | . | . | /
COc1cccc(C(C)(O)c2nc(-c3ccc(S(C)(=O)=O)cc3)cs2)c1 (stereo not drawn) | . | . | 79.9 | / | . | .
Cc1cc(OCC(=O)NC(C)C)ccc1Cl | . | . | . | 3.98µM | . | .
COc1ccc(C(C)(C)C)cc1NC(=O)COc1ccc(-c2nnco2)cc1 | . | -50 | . | . | . | .
CCCCN(CC(O)COc1cccc(C)c1)CC(O)COc1cccc(C)c1 (stereo not drawn) | . | -100 | . | ? | ? | .
NC(=O)CC(NC(=O)c1ccccc1)c1ccc(NC2CCN(Cc3ccccc3)CC2)c([N+](=O)[O-])c1 (stereo not drawn) | . | . | . | . | . | .
Cc1cccc(C2c3[nH]c4ccccc4c3CCN2C(=O)c2cc(C(C)C)nc(N)n2)n1 (stereo not drawn) | . | ? | . | . | . | .
COCCNc1nc(NCCOC)c2sc(-c3ccccc3)cc2n1 | . | / | . | / | . | .
O=C(/C=C/c1cccc([N+](=O)[O-])c1)OC1CCCCC1=O (stereo not drawn) | . | . | . | . | . | .
CC(NS(=O)(=O)OCC(Cl)(Cl)Cl)c1ccc(C(C)(C)C)cc1 (stereo not drawn) | . | -72 | . | . | ? | ?
CCOC(=O)N1CCN(C(=O)Cc2ccc(C)cc2)CC1 | -58 | . | . | . | . | .
Cc1ccccc1NC(=O)COC(=O)c1ccc(S(C)(=O)=O)c([N+](=O)[O-])c1 | -98 | -96 | . | . | . | .
O=C1NC[C@H](CCCCN2C[C@H](Cc3ccc(O)cc3)N(Cc3ccccc3)C(=O)C2=O)N(CCc2ccc(O)cc2)C1=O | . | . | 36.5 | / | . | .
Cc1ccccc1NS(=O)(=O)c1ccc(OCC(=O)N2CCCCC2)cc1 | . | . | 32 | . | . | .
O=C(NC(=S)Nc1cccc2c(O)cccc12)c1ccccc1[N+](=O)[O-] | . | . | . | . | . | .
COC(=O)c1cc(NS(=O)(=O)c2ccc(F)cc2)ccc1N1CCOCC1 | . | . | . | . | . | /
CCCOc1c(Cl)cc(C(=O)Nc2ccc3c(c2)OCO3)cc1OCC | . | -56 | . | . | . | .
CCOCCCNC(=O)Cn1cnc2c(cnn2-c2ccc(F)cc2)c1=O | . | . | . | . | . | /
O=C(CSc1nnc(-c2ccccc2)c(-c2ccccc2)n1)Nc1ccccc1Cl | / | / | . | / | . | .
O=C(Nc1cccc(S(=O)(=O)C(F)F)c1)c1ccc(S(=O)(=O)N2CCCCC2)cc1 | . | -62 | . | . | . | .[11.3 µM]
CN(c1ccccc1)S(=O)(=O)c1ccc2[nH]c(=O)oc2c1 | . | . | . | . | . | .
COc1cc(NC(=O)c2cc(S(=O)(=O)N3CCCCC3)c[nH]2)cc(OC)c1 | . | . | . | . | . | .
SMILES | D3 antag | IL-1B inflam inh | DRD3 agonist | Integrin act MD | S2 tox | ATXN2 expr inh
Cc1cc(NC(=S)N(CCN2CCCCC2)Cc2ccco2)ccc1Cl | . | -97 | . | . | . | .
CS(=O)(=O)N1CCc2cc(C(=O)Nc3ccc(C(F)(F)F)cc3)ccc21 | / | / | . | / | . | .
C[C@H](CO)N1C[C@H](C)[C@@H](CN(C)Cc2ccccc2)Oc2c(NC(=O)Cc3ccccc3)cccc2C1=O | . | . | . | . | ? | ?
O=C(/C=C/c1ccccc1)N1CCN(c2ccccn2)CC1 | . | . | . | . | . | .
O=C(Nc1ccc2c(c1)N(S(=O)(=O)c1cccs1)CCC2)c1c(F)cccc1F | . | . | . | . | . | .
CCOc1cccc(-c2nn3c(-c4cc(C)[nH]n4)nnc3s2)c1 | . | -77 | . | . | . | .
COc1ccc(CN(C)C(=O)CNC(=O)Cc2cccc3ccccc23)c(OC)c1OC | . | . | . | . | . | .
COC(=O)[C@]12CCCCC=C1N(Cc1cccc3ccccc13)C(=O)[C@H](CC(=O)NCCCCc1ccccc1)C2 | ? | -64 | . | / | ? | ?
Cc1ccc(-n2c(CNc3ccc(C)c(Cl)c3)n[nH]c2=S)cc1 | . | . | . | ? | ? | /
Cc1nc(Sc2ccc(Br)cc2)c(C#N)c(C)c1[N+](=O)[O-] | . | -104.8 | . | . | . | .
CC(C)(C)C(=O)C(Cc1ccccc1)n1cncn1 (stereo not drawn) | -55 | . | . | . | . | .
CN(C)c1ccc(C(CNC(=O)c2ccccc2F)c2c[nH]c3ccccc23)cc1 (stereo not drawn) | . | . | . | ? | . | .
CCC1(C)COC2(OC1)C(=O)Nc1ccccc12 (stereo not drawn) | ? | -51 | . | . | . | .
CCCCNC(=O)CSc1nc2ccccc2n1S(=O)(=O)c1ccc(Cl)cc1 | . | . | . | . | ? | .
N#CCCn1nc(-c2ccc(Br)cc2)cc1Nc1ccccc1NC(=O)C(F)(F)F | . | -78 | . | . | / | .
COc1ccc2ccccc2c1CN1CCSCC1 | . | . | . | . | . | .
CCCCNc1nc(=S)n(-c2ccccc2)c(C)c1C(C)=O | ? | -91 | . | . | / | ?
N#CC1=C(S)N=C(N)C(c2nc(-c3ccccc3)cs2)C12CCCCC2 (stereo not drawn) | . | . | . | . | . | .
CCCCCCCCN1C(=O)[C@H](CC(=O)NCc2cccs2)C[C@@]2(C(=O)OCC)CCCC=C12 | . | -61.9 | . | / | / | ?
CC(O)(c1cccc(F)c1)c1nc(-c2ccccc2)cs1 (stereo not drawn) | -89.1 | . | . | / | . | .
C=CCn1c2ccccc2c2nnc(SCCN3CCOCC3)nc21 | . | -71 | . | . | . | .
COc1cc(C(=O)NCCc2ccc(S(N)(=O)=O)cc2)ccc1OCc1c(C)noc1C | . | . | . | . | . | /
NC(=Nc1ccccc1)NC(=O)c1nc(Cl)c(N)nc1N | . | ? | . | / | ? | .
O=C(CNC(=O)c1ccccc1Br)N/N=C/c1cccs1 | . | . | . | . | . | /
CCc1ccccc1NC(=O)c1ccc(NCCc2ccccc2)c([N+](=O)[O-])c1 | . | . | . | . | . | .
SMILES | D3 antag | IL-1B inflam inh | DRD3 agonist | Integrin act MD | S2 tox | ATXN2 expr inh
CN(C)/N=C/c1cc([N+](=O)[O-])ccc1O | -61.0 | . | . | . | . | .
CN1C/C(=C/c2ccsc2)C(=O)/C(=C/c2ccsc2)C1 | . | -94.0 | . | . | ? | .
CC(NC(=O)CN(C)CC(=O)Nc1ccc(F)c(F)c1F)c1ccccc1 (stereo not drawn) | . | . | . | . | . | .
Cc1ccccc1NC(=O)Cc1nc(COC(=O)c2ncc(Cl)c(Cl)c2Cl)cs1 | . | -88 | . | . | . | .
COc1ccc(NC(=O)c2cnc(N3CCCC3)nc2)cc1OC | / | / | . | / | . | .
CC(C(=O)Nc1cccc([N+](=O)[O-])c1)N1CCN(C/C=C/c2ccccc2)CC1 (stereo not drawn) | ? | -72 | . | . | . | .
